{"source": "PubChem BioAssay AID1159580", "about": "(chemical genetic matrix, 2015)", "experiment": "chemical genetic growth profiling, strain panel (AID 1159580);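 further: tested at 20 µM; growth read once vehicle control cultures reached saturation at 30 °C; 1 = growth at the plate median or of vehicle wells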", "conditions": "S. cerevisiae deletion strains, growth OD", "note": "About 2,000 (36%) of roughly 5,500 compounds were called active. Inconclusive results (about 18%) are left out. Some of the results follow. Unmarked numbers belong to inactive results. No stated cut-off is given here; in the data, active means normalized growth mostly below about 0.91 (no sharp cut-off); inconclusive means no clear call, values can overlap the other calls; inactive means mostly above about 0.92.", "data": [{"smiles": "CCN1CCN(c2cc3c(cc2F)c(=O)c(C(=O)O)cn3C2CC2)CC1", "values": [{"measurement": "normalized growth", "setting": "locus YAL021C, strain ccr4, stronger effect = lower value", "result": 1.04}, {"measurement": "normalized growth", "setting": "locus YAL026C, strain drs2, stronger effect = lower value", "result": 1.01}, {"measurement": "normalized growth", "setting": "locus YAL030W, strain snc1, stronger effect = lower value", "result": 1.01}, {"measurement": "normalized growth", "setting": "locus YBL061C, strain skt5, stronger effect = lower value", "result": 1.01}, {"measurement": "normalized growth", "setting": "locus YBR009C, strain hhf1, stronger effect = lower value", "result": 1}, {"measurement": "normalized growth", "setting": "locus YBR023C, strain chs3, stronger effect = lower value", "result": 1.01}, {"measurement": "normalized growth", "setting": "locus YBR171W, strain sec66, stronger effect = lower value", "result": 1.02}, {"measurement": "normalized growth", "setting": "locus YBR231C, strain swc5, stronger effect = lower value", "result": 1.02}, {"measurement": "normalized growth", "setting": "locus YBR279W, strain paf1, stronger effect = lower value", "result": 1.01}, {"measurement": "normalized growth", "setting": "locus YCL011C, strain gbp2, stronger effect = lower value", "result": 1.01}, {"measurement": "normalized growth", "setting": "locus YCL016C, strain dcc1, stronger effect = lower value", "result": 0.997}, {"measurement": "normalized growth", "setting": "locus YCL061C, strain MRC1, stronger effect = lower value", "result": 1.01}, {"measurement": "normalized growth", "setting": "locus YCL069W, strain vba3, stronger effect = lower value", "result": 1.01}, {"measurement": "normalized growth", "setting": "locus YCR088W, strain abp1, stronger effect = lower value", "result": 1.01}, {"measurement": "normalized growth", "setting": "locus YDL005C, strain med2, stronger effect = lower value", "result": 1.02}, {"measurement": "normalized growth", "setting": "locus YDL040C, strain nat1, stronger effect = lower value", "result": 1.01}, {"measurement": "normalized growth", "setting": "locus YDR001C, strain nth1, stronger effect = lower value", "result": 1.01}, {"measurement": "normalized growth", "setting": "locus YDR069C, strain doa4, stronger effect = lower value", "result": 1}, {"measurement": "normalized growth", "setting": "locus YDR137W, strain rgp1, stronger effect = lower value", "result": 0.969}, {"measurement": "normalized growth", "setting": "locus YDR159W, strain sac3, stronger effect = lower value", "result": 1.01}, {"measurement": "normalized growth", "setting": "locus YDR195W, strain ref2", "result": 1.04}, {"measurement": "normalized growth", "setting": "locus YDR297W, strain sur2, stronger effect = lower value", "result": 1.01}, {"measurement": "normalized growth", "setting": "locus YDR334W, strain swr1, stronger effect = lower value", "result": 1.02}, {"measurement": "normalized growth", "setting": "locus YDR335W, strain msn5, stronger effect = lower value", "result": 1.03}, {"measurement": "normalized growth", "setting": "locus YDR392W, strain spt3, stronger effect = lower value", "result": 1}, {"measurement": "normalized growth", "setting": "locus YEL003W, strain gim4, stronger effect = lower value", "result": 1.01}, {"measurement": "normalized growth", "setting": "locus YEL037C, strain rad23, stronger effect = lower value", "result": 1.01}, {"measurement": "normalized growth", "setting": "locus YEL061C, strain CIN8 (second series), stronger effect = lower value", "result": 1.02}, {"measurement": "normalized growth", "setting": "locus YER015W, strain faa2, stronger effect = lower value", "result": 1.01}, {"measurement": "normalized growth", "setting": "locus YER016W, strain bim1, stronger effect = lower value", "result": 0.995}, {"measurement": "normalized growth", "setting": "locus YER111C, strain swi4, stronger effect = lower value", "result": 1.02}, {"measurement": "normalized growth", "setting": "locus YER155C, strain BEM2 (second series), stronger effect = lower value", "result": 1.01}, {"measurement": "normalized growth", "setting": "locus YFR010W, strain ubp6, stronger effect = lower value", "result": 1.01}, {"measurement": "normalized growth", "setting": "locus YGL167C, strain pmr1, stronger effect = lower value", "result": 1.02}, {"measurement": "normalized growth", "setting": "locus YGL173C, strain kem1, stronger effect = lower value", "result": 1}, {"measurement": "normalized growth", "setting": "locus YGL227W, strain vid30, stronger effect = lower value", "result": 1.01}, {"measurement": "normalized growth", "setting": "locus YGL240W, strain doc1, stronger effect = lower value", "result": 0.997}, {"measurement": "normalized growth", "setting": "locus YGL253W, strain hxk2, stronger effect = lower value", "result": 1.01}, {"measurement": "normalized growth", "setting": "locus YHR013C, strain ard1, stronger effect = lower value", "result": 1.04}, {"measurement": "normalized growth", "setting": "locus YHR027C, strain rpn1, stronger effect = lower value", "result": 1.02}, {"measurement": "normalized growth", "setting": "locus YHR030C, strain SLT2, stronger effect = lower value", "result": 0.992}, {"measurement": "normalized growth", "setting": "locus YHR079C, strain IRE1, stronger effect = lower value", "result": 0.986}, {"measurement": "normalized growth", "setting": "locus YHR142W, strain chs7, stronger effect = lower value", "result": 1.02}, {"measurement": "normalized growth", "setting": "locus YJL092W, strain hpr5, stronger effect = lower value", "result": 1.01}, {"measurement": "normalized growth", "setting": "locus YJL095W, strain BCK1 (second series), stronger effect = lower value", "result": 1.02}, {"measurement": "normalized growth", "setting": "locus YJL095W, strain BCK1, stronger effect = lower value", "result": 0.995}, {"measurement": "normalized growth", "setting": "locus YJL115W, strain asf1, stronger effect = lower value", "result": 0.989}, {"measurement": "normalized growth", "setting": "locus YJL129C, strain trk1, stronger effect = lower value", "result": 1.03}, {"measurement": "normalized growth", "setting": "locus YJL154C, strain vps35, stronger effect = lower value", "result": 1.02}, {"measurement": "normalized growth", "setting": "locus YJL164C, strain tpk1, stronger effect = lower value", "result": 1.01}, {"measurement": "normalized growth", "setting": "locus YJL166W, strain qcr8, stronger effect = lower value", "result": 1}, {"measurement": "normalized growth", "setting": "locus YJL187C, strain SWE1, stronger effect = lower value", "result": 1.01}, {"measurement": "normalized growth", "setting": "locus YJR066W, strain TOR1, stronger effect = lower value", "result": 0.962}, {"measurement": "normalized growth", "setting": "locus YKL160W, strain elf1, stronger effect = lower value", "result": 1}, {"measurement": "normalized growth", "setting": "locus YKR026C, strain gcn3, stronger effect = lower value", "result": 1.01}, {"measurement": "normalized growth", "setting": "locus YKR091W, strain srl3, stronger effect = lower value", "result": 1}, {"measurement": "normalized growth", "setting": "locus YLL001W, strain dnm1, stronger effect = lower value", "result": 1.02}, {"measurement": "normalized growth", "setting": "locus YLL026W, stronger effect = lower value", "result": 1}, {"measurement": "normalized growth", "setting": "locus YLL041C, strain sdh2, stronger effect = lower value", "result": 1.01}, {"measurement": "normalized growth", "setting": "locus YLR027C, strain aat2, stronger effect = lower value", "result": 1.01}, {"measurement": "normalized growth", "setting": "locus YLR113W, strain HOG1, stronger effect = lower value", "result": 1.03}, {"measurement": "normalized growth", "setting": "locus YLR221C, strain rsa3, stronger effect = lower value", "result": 1.01}, {"measurement": "normalized growth", "setting": "locus YLR258W, strain gsy2, stronger effect = lower value", "result": 1.01}, {"measurement": "normalized growth", "setting": "locus YLR262C, strain YPT6 (second series), stronger effect = lower value", "result": 0.962}, {"measurement": "normalized growth", "setting": "locus YLR320W, strain mms22, stronger effect = lower value", "result": "0.854 (active)"}, {"measurement": "normalized growth", "setting": "locus YLR342W, strain FKS1, stronger effect = lower value", "result": 1.02}, {"measurement": "normalized growth", "setting": "locus YLR357W, strain rsc2, stronger effect = lower value", "result": 0.994}, {"measurement": "normalized growth", "setting": "locus YLR370C, strain arc18, stronger effect = lower value", "result": 1.02}, {"measurement": "normalized growth", "setting": "locus YLR384C, strain iki3, stronger effect = lower value", "result": 1}, {"measurement": "normalized growth", "setting": "locus YML120C, strain ndi1, stronger effect = lower value", "result": 1.01}, {"measurement": "normalized growth", "setting": "locus YMR058W, strain fet3, stronger effect = lower value", "result": 1.01}, {"measurement": "normalized growth", "setting": "locus YMR125W, strain sto1, stronger effect = lower value", "result": 1.02}, {"measurement": "normalized growth", "setting": "locus YMR129W, stronger effect = lower value", "result": 1.01}, {"measurement": "normalized growth", "setting": "locus YMR205C, strain PFK2, stronger effect = lower value", "result": 1}, {"measurement": "normalized growth", "setting": "locus YMR231W, strain pep5, stronger effect = lower value", "result": 1.02}, {"measurement": "normalized growth", "setting": "locus YNL071W, strain lat1, stronger effect = lower value", "result": 1.02}, {"measurement": "normalized growth", "setting": "locus YNL183C, strain NPR1, stronger effect = lower value", "result": 0.935}, {"measurement": "normalized growth", "setting": "locus YNL209W, strain ssb2, stronger effect = lower value", "result": 1.03}, {"measurement": "normalized growth", "setting": "locus YNL248C, strain rpa49, stronger effect = lower value", "result": 1.01}, {"measurement": "normalized growth", "setting": "locus YNL322C, strain KRE1 (second series), stronger effect = lower value", "result": 1}, {"measurement": "normalized growth", "setting": "locus YNR049C, strain mso1, stronger effect = lower value", "result": 1.01}, {"measurement": "normalized growth", "setting": "locus YOR001W, strain rrp6, stronger effect = lower value", "result": 1.01}, {"measurement": "normalized growth", "setting": "locus YOR070C, strain gyp1, stronger effect = lower value", "result": 1.02}, {"measurement": "normalized growth", "setting": "locus YOR080W, strain dia2, stronger effect = lower value", "result": 0.992}, {"measurement": "normalized growth", "setting": "locus YOR083W, strain WHI5, stronger effect = lower value", "result": 1.01}, {"measurement": "normalized growth", "setting": "locus YOR106W, strain vam3, stronger effect = lower value", "result": 0.994}, {"measurement": "normalized growth", "setting": "locus YOR231W, strain MKK1, stronger effect = lower value", "result": 0.981}, {"measurement": "normalized growth", "setting": "locus YOR265W, strain rbl2, stronger effect = lower value", "result": 1.01}, {"measurement": "normalized growth", "setting": "locus YOR270C, strain vph1, stronger effect = lower value", "result": 1.03}, {"measurement": "normalized growth", "setting": "locus YOR290C, strain snf2, stronger effect = lower value", "result": 0.957}, {"measurement": "normalized growth", "setting": "locus YPL051W, strain arl3, stronger effect = lower value", "result": 1.01}, {"measurement": "normalized growth", "setting": "locus YPL078C, strain atp4, stronger effect = lower value", "result": 1.02}, {"measurement": "normalized growth", "setting": "locus YPL106C, strain sse1, stronger effect = lower value", "result": 0.998}, {"measurement": "normalized growth", "setting": "locus YPL240C, strain hsp82, stronger effect = lower value", "result": 1.01}, {"measurement": "normalized growth", "setting": "locus YPL256C, strain CLN2, stronger effect = lower value", "result": 0.986}]}]}
